From PubChem BioAssay AID1259313 (Sanford-Burnham Center for Chemical Genomics, 2017)
About 8,500 (2.5%) of roughly 340,000 compounds were called active.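 The calls were made as follows: active = melting temperature shift of at least 10% of the positive control shift, at one fixed dose; inactive = the rest.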 The entries come from a sample that favours actives as a whole.

What follows are compounds tested on Glutamate receptor ionotropic, NMDA 3A (GRIN3A) ligand-binding domain (assay: binders of NR3A ligand-binding domain, primary screen, biophysical, differential scanning fluorimetry, uHTS (AID 1259313)). Conditions: NR3A LBD differential scanning fluorimetry, at 25 µM, stronger effect = higher value, 0% = protein alone, 100% = glycine-bound protein.
With `Cc1cc(C)c(C(=O)CSc2nc(C)cc(=O)[nH]2)c(C)c1` the Tm shift relative to glycine control was -3.2% (inactive). With `NCC(=O)c1cccc2ccc[n+]([O-])c12` the Tm shift relative to glycine control was 7.2% (inactive). `O=C(COC(=O)c1ccc2ncsc2c1)Nc1ccc(Cl)cc1` was tested, and the Tm shift relative to glycine control was -0.85% (inactive). `O=C(COc1ccc([N+](=O)[O-])cc1)Nc1cccc(C(=O)Nc2ccccc2C(=O)O)c1` was tested, and the Tm shift relative to glycine control was 10.6% (active). In the case of `Cc1cc(C)cc(NC(=O)CSc2ccccc2)c1`, the Tm shift relative to glycine control is reported as 0.84% (inactive). With `COc1ccc(CN2CCN(Cc3ccc(OC)c(OC)c3OC)CC2)cc1` the Tm shift relative to glycine control was -0.74% (inactive). For `COc1cccc(CC2(CO)CCCN(CC3=Cc4cc(OC)ccc4OC3)C2)c1` (stereo not given), the Tm shift relative to glycine control was -4.46% (inactive). For `c1ccc(-c2cc(N3CCCCC3)c3ccccc3n2)cc1`, the Tm shift relative to glycine control was 0.96% (inactive). For `CC12C(=O)N(n3cnnc3)C(=O)C1C1C=CC2C1` (stereo not given), the Tm shift relative to glycine control was 0.47% (inactive). `CCNc1nc(NC(C)C)nc(N2CC(=O)N(CC(=O)OCC)C2=N)n1` was tested, and the Tm shift relative to glycine control was -4.17% (inactive). For `CNC(=O)c1nnn(-c2ccccc2)c1C(=O)NC`, the Tm shift relative to glycine control was 4.23% (inactive). In the case of `O=C(CN1CCOc2ccccc21)N1CCC(Cc2ccccc2)CC1`, the Tm shift relative to glycine control is reported as -1.44% (inactive). In the case of `C#CCOCCOCCOCCNc1nc(N2CCN(C(=O)Cn3cc(CCO)nn3)CC2)nc(N2CCN(C(=O)Cn3cc(CCCN=C(N)N)nn3)CC2)n1`, the Tm shift relative to glycine control is reported as 0% (inactive). For `Cc1noc(C)c1-c1ccc2ncnc(NC(C)c3ccco3)c2c1` (stereo not given), the Tm shift relative to glycine control was -0.81% (inactive). `C[C@@H](C(=O)N1CCNCC1)n1cc(CCC(=O)O)nn1` was tested, and the Tm shift relative to glycine control was 1.39% (inactive). With `Cc1csc(NC(=S)Nc2cccc(Cl)c2)n1` the Tm shift relative to glycine control was 16.9% (active). In the case of `Cn1cc(/C=C/C(=O)N2CCCC(C(=O)c3ccc(C(F)(F)F)cc3)C2)cn1` (stereo not given), the Tm shift relative to glycine control is reported as 1.32% (inactive). For `CCCCn1c(N)c(N(CC(C)C)C(=O)CN(C)S(=O)(=O)c2ccc(F)cc2)c(=O)[nH]c1=O`, the Tm shift relative to glycine control was -1.73% (inactive). In the case of `C/C(Cl)=C\Cn1c(Nc2cccc(C)c2)nc2c1c(=O)n(C)c(=O)n2C`, the Tm shift relative to glycine control is reported as 18.4% (active). `Cc1ccc(CC2C(=O)N(c3ccc(F)cc3)C(=O)C2C)cc1` (stereo not given) was tested, and the Tm shift relative to glycine control was 1.55% (inactive). With `CCc1cc(-c2nnc(SCC(=O)NC3CC3)n2C)cs1` the Tm shift relative to glycine control was -0.41% (inactive). `CS(=O)(=O)c1sc(C(=O)NC(=S)Nc2ccc(OC(F)(F)F)cc2)c2c1C=CCC2` was tested, and the Tm shift relative to glycine control was 11.4% (active). In the case of `CCOc1cnc(C(=O)NNC(=O)c2ccccc2Br)o1`, the Tm shift relative to glycine control is reported as -1.85% (inactive). In the case of `O=C(COC(=O)c1ccccc1Cl)NC1CCCCCCC1`, the Tm shift relative to glycine control is reported as 1.11% (inactive). For `CC(=O)N1CCN(C(=O)c2cc(-c3ccc(C)o3)nc3ccccc23)CC1`, the Tm shift relative to glycine control was 40% (active). In the case of `CCOC(=O)N1CCN(S(=O)(=O)c2ccc(C(=O)Nc3ccc(F)cc3F)cc2)CC1`, the Tm shift relative to glycine control is reported as -2.71% (inactive). `CC(C(=O)Nc1ccc(S(=O)(=O)N2CCCC2)cc1)N(C)Cc1ccc(F)cc1` (stereo not given) was tested, and the Tm shift relative to glycine control was -1.56% (inactive). In the case of `COC(=O)c1ccc(CN(c2ccccc2OC)S(=O)(=O)c2cccs2)o1`, the Tm shift relative to glycine control is reported as 0% (inactive). For `CC(=O)N1CCN(CC(C)(C)NS(=O)(=O)c2ccc(C)cc2)CC1`, the Tm shift relative to glycine control was 1.96% (inactive). `N#CCC(=O)N/N=C/c1cn(Cc2ccc3ccccc3c2)c2ccccc12` was tested, and the Tm shift relative to glycine control was 8.21% (inactive). `O=S(=O)(NCCCc1ccccc1)c1ccc(Br)cc1` was tested, and the Tm shift relative to glycine control was -5.32% (inactive). With `COc1ccc(C)cc1N(C(=O)Cn1nnc(-c2ccc(C)o2)n1)C(C(=O)NC1CCCC1)c1ccncc1` (stereo not given) the Tm shift relative to glycine control was 0.19% (inactive). For `O=C(/C=C\NCC(=O)c1ccccc1)c1ccccc1`, the Tm shift relative to glycine control was 12.7% (active). For `C=CCc1cccc2cc(C(=O)N3CCN(C(=O)OCC)CC3)c(=O)oc12`, the Tm shift relative to glycine control was -2.65% (inactive). `COc1cc(NS(=O)(=O)c2ccc(NC(=S)NC(=O)c3ccccc3)cc2)nc(OC)n1` was tested, and the Tm shift relative to glycine control was -2.53% (inactive). In the case of `COc1ccc(CCNC(=O)C(=O)Nc2ccc3nc4n(c(=O)c3c2)CCCCC4)cc1OC`, the Tm shift relative to glycine control is reported as -0.47% (inactive). `O=C(CSc1ncnc2scc(-c3ccccc3)c12)NCc1ccc2c(c1)OCO2` was tested, and the Tm shift relative to glycine control was -0.99% (inactive). With `O=C(CSc1nnc(COc2ccc(Cl)cc2)n1Cc1ccco1)N1CCNC1=O` the Tm shift relative to glycine control was 14.1% (active). `CCCc1c(C(=O)N/N=C(\C)CCc2ccc(OC)cc2)nnn1-c1nonc1N` was tested, and the Tm shift relative to glycine control was 0.47% (inactive). With `O=S(=O)(c1ccc(F)cc1)N1CCN(C(=S)NC2CCCC2)CC1` the Tm shift relative to glycine control was 1.46% (inactive). `CCOC(=O)NNc1cc(C(F)(F)F)ccn1` was tested, and the Tm shift relative to glycine control was 0% (inactive). `CN(C)c1ccc(NC(=O)CSc2n[nH]c(-c3ccco3)n2)cc1` was tested, and the Tm shift relative to glycine control was 0.92% (inactive). In the case of `CC(=O)c1ccc(N2CCN(C(=O)C3CCN(S(=O)(=O)c4ccc5c(c4)CC(C)N5C(=O)C4CC4)CC3)CC2)cc1` (stereo not given), the Tm shift relative to glycine control is reported as 1.27% (inactive). With `N#C/C(C(=S)Nc1ccccc1)=C1/NN=C(N2CCOCC2)N1c1ccccc1` the Tm shift relative to glycine control was 1.45% (inactive). `Cc1ccccc1NC(=O)c1ccc(COc2ccc3c(C)cc(=O)oc3c2)cc1` was tested, and the Tm shift relative to glycine control was 12% (active). In the case of `Cc1cc(Cl)c(S(=O)(=O)N(C)C)cc1OCC(N)=O`, the Tm shift relative to glycine control is reported as 10.2% (active). For `CCCCCN(C(=O)NC(=O)Nc1ccccc1C)S(C)(=O)=O`, the Tm shift relative to glycine control was -1.26% (inactive). In the case of `COc1cc(NC(=O)c2cncc(-c3ccc(C#N)cc3)c2)cc(C(=O)Nc2cccc(C(F)(F)F)c2)c1`, the Tm shift relative to glycine control is reported as -1.27% (inactive). In the case of `O=C(O)C1CCN1C1CCCCC1` (stereo not given), the Tm shift relative to glycine control is reported as -1.21% (inactive). In the case of `COc1cc2c(-c3ccc4c(c3)OCO4)c(-c3ccsc3)oc(=O)c2cc1OC`, the Tm shift relative to glycine control is reported as 12.9% (active). For `CC1CN(S(=O)(=O)c2ccc(C(=O)Nc3sccc3C(N)=O)cc2)CC(C)O1` (stereo not given), the Tm shift relative to glycine control was -4.29% (inactive). In the case of `CCCCCNC(=O)c1cccnc1SCC(=O)Nc1ccccc1OC`, the Tm shift relative to glycine control is reported as 8.62% (inactive). In the case of `O=C(Nc1ccc2c(c1)OCO2)c1sc2cc(Cl)ccc2c1Cl`, the Tm shift relative to glycine control is reported as 2.38% (inactive). With `O=C(N/N=C/c1ccc(OC(=O)c2ccccc2Cl)cc1)c1ccc(O)cc1` the Tm shift relative to glycine control was 24.6% (active). `CCCN1C(=O)C(NS(=O)(=O)c2ccc(N)cc2)(C(F)(F)F)C(C(=O)OC)=C1C` (stereo not given) was tested, and the Tm shift relative to glycine control was 13.6% (active). For `CCOC(=O)c1c(C)[nH]c(C2=NNC(=NC(C)COC)SC2)c1C` (stereo not given), the Tm shift relative to glycine control was -1.92% (inactive). For `CC(C)NC(=O)NC(=O)CSc1nnc(-c2ccccc2F)n1N`, the Tm shift relative to glycine control was -0.64% (inactive). With `Cc1ccc(-c2nn(-c3ccccc3)cc2C(=O)NCCCN2CCCC2=O)cc1` the Tm shift relative to glycine control was -0.51% (inactive). `COc1ccc(S(=O)(=O)Nc2ccc3cn[nH]c3c2)cc1[N+](=O)[O-]` was tested, and the Tm shift relative to glycine control was -8.84% (inactive). For `CN(Cc1ccc(F)cc1Cl)S(=O)(=O)c1cccs1`, the Tm shift relative to glycine control was 1.26% (inactive). With `O=C(/C(=C/c1cccc(Cl)c1)c1nc2ccccc2[nH]1)c1ccccc1` the Tm shift relative to glycine control was 23% (active). In the case of `COC(=O)[C@]1(Cc2ccccc2)N[C@H](CN(C)S(=O)(=O)c2ccc(OC(F)(F)F)cc2)[C@@H]2C(=O)N(Cc3ccccc3)C(=O)[C@@H]21`, the Tm shift relative to glycine control is reported as 18.1% (active). `CCOC(=O)CCc1c(C)c2ccc(OCc3nn[nH]n3)c(C)c2oc1=O` was tested, and the Tm shift relative to glycine control was -2.57% (inactive). For `COc1cccc(CNS(=O)(=O)c2csc(C(N)=O)c2)c1`, the Tm shift relative to glycine control was 2.62% (inactive). `O=C(Nc1ccnn1C1CCN(C/C=C/c2ccc(F)cc2)CC1)C1CCCC1` was tested, and the Tm shift relative to glycine control was -2.33% (inactive). For `Cc1ccc(OCC(=O)Nc2ccc(NC(=O)c3cccs3)cc2)c(C)c1`, the Tm shift relative to glycine control was 0.85% (inactive). In the case of `CCCCNS(=O)(=O)c1ccc2nc(SCC(=O)Nc3cc(C)cc(C)c3)[nH]c2c1`, the Tm shift relative to glycine control is reported as 23.7% (active). In the case of `COc1ccc(C(=O)N2CCC(C(=O)Nc3cccc(C)c3)CC2)cc1OC`, the Tm shift relative to glycine control is reported as -0.09% (inactive). `Cc1cc2c(=O)n(C)c(SCC(=O)c3cc4ccccc4o3)nc2s1` was tested, and the Tm shift relative to glycine control was -0.65% (inactive). With `CCOc1ccc2nc(C(=O)N3CCCC(C)C3)sc2c1` (stereo not given) the Tm shift relative to glycine control was 3.03% (inactive). In the case of `NS(=O)(=O)c1ccc2nc(NC(=O)C3=COCCO3)sc2c1`, the Tm shift relative to glycine control is reported as -8.75% (inactive). `O=C(c1cnn(-c2ccc(Cl)cc2)c1)c1ccccc1O` was tested, and the Tm shift relative to glycine control was -2.84% (inactive). In the case of `CN(C)S(=O)(=O)Oc1ccccc1C(=O)Nc1ccccc1Cl`, the Tm shift relative to glycine control is reported as -0.92% (inactive). With `CCC(=C/c1sc2ccc3ccccc3c2[n+]1C)/C=C1\Sc2ccc3ccccc3c2N1C` the Tm shift relative to glycine control was 3.14% (inactive). For `O=c1c2ccccc2ncn1/N=C/c1ccccc1`, the Tm shift relative to glycine control was -2.01% (inactive). For `COc1cc2ccccc2cc1C(=O)N(CCN(C)C)c1nc2c(F)cccc2s1`, the Tm shift relative to glycine control was 3.31% (inactive). With `COc1cc(/C=C/C(=O)OCC(=O)NC2CC2)cc(OC)c1OC` the Tm shift relative to glycine control was 3.83% (inactive). In the case of `Cc1cc2c(cc1C)NC1(C[C@H]3CCC(=O)N4CC[C@@H](C1)[C@@H]34)C(=NC(C)(C)CC(C)(C)C)N2` (stereo not given in full), the Tm shift relative to glycine control is reported as -6.03% (inactive). `COc1ccc(-c2nc(N)ncc2-c2ccc(Cl)cc2)c(O)c1` was tested, and the Tm shift relative to glycine control was -3.97% (inactive). `CC(=O)c1sc(N)nc1C` was tested, and the Tm shift relative to glycine control was 2.68% (inactive). For `O=C(CCC(=O)Nc1ccccc1)N/N=C/c1ccccc1F`, the Tm shift relative to glycine control was 0.57% (inactive). `CC(=O)Nc1ccc(S(=O)(=O)NC2(C(F)(F)F)C(=O)NC(C)=C2C#N)cc1` (stereo not given) was tested, and the Tm shift relative to glycine control was -1.26% (inactive). With `O=C1C2N=NN(CC(=O)N3N=C(c4cccc5ccccc45)CC3c3ccccc3)C2C(=O)N1c1ccccc1` (stereo not given) the Tm shift relative to glycine control was -0.6% (inactive). In the case of `Cc1ccc(C2(C)NC(=O)N(CC(=O)Nc3ccccc3C(=O)N3CCCCC3)C2=O)cc1` (stereo not given), the Tm shift relative to glycine control is reported as -1.86% (inactive). `COc1ccc(C(=O)CC(=O)C(=O)Nc2cc([N+](=O)[O-])ccc2OC)cc1` was tested, and the Tm shift relative to glycine control was 2.73% (inactive). `Cc1ccc(CN2C(=O)N/C(=C/c3cc(C)n(-c4ccccn4)c3C)C2=O)cc1` was tested, and the Tm shift relative to glycine control was 57.7% (active). In the case of `COc1ccc(CCNC(=O)c2ccc(NC(=O)CC3SC(N4CCCCC4)=NC3=O)cc2)cc1OC` (stereo not given), the Tm shift relative to glycine control is reported as 0.17% (inactive). For `FC(F)(F)c1cccc(N/N=C/c2ccccc2)c1`, the Tm shift relative to glycine control was 6.56% (inactive). With `COc1ccc(OC)c(S(=O)(=O)N2CCCC(C(=O)NCCc3ccccc3)C2)c1` (stereo not given) the Tm shift relative to glycine control was 0.67% (inactive). With `O=C(Nc1ccc(NC(=O)c2ccco2)c(Cl)c1)c1cccc([N+](=O)[O-])c1` the Tm shift relative to glycine control was 24.7% (active).
